Inconclusive results are not listed. Where a call stands in place of a potency, no number is given. Active and inactive are the calls of the source. Calls come from the whole dose curve; as a rule, active = well fitted curve in the direction sought with a large enough effect; inconclusive = small, poorly fitted or top-dose-only effect, or another doubt; inactive = no such curve, though single readings can be large or run the other way.
Experiment: qHTS Assay for Rab9 Promoter Activators: Hit Validation Using Renilla Luciferase Read-Out
Procedure, shortened: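 Huh7 cells stably carrying NPC promoter-luciferase, 1,500 cells/well, exposed to compound for 24 h at 37 deg C. Luminescence read 10 min after […] addition; validation of firefly-read primary hits.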

SMILES: Cn1c(CCN2CCN(c3ccccc3)CC2)nc2cc(NC(=O)c3ccco3)ccc21
- Potency: inactive

SMILES: O=S(=O)(c1cccs1)N1CCN(c2ncccn2)CC1
- Potency: inactive

SMILES: O=C(CSc1ncccn1)Nc1cccc2ccccc12
- Potency: inactive

SMILES: COc1cccc(C(C(=O)NC2CCCC2)N(CCC(C)C)C(=O)CCC(=O)Nc2cc(C)on2)c1 (stereo not drawn)
- Potency: inactive

SMILES: Cc1ccc(C(=O)Nc2nnc(S(=O)(=O)N3CCOCC3)s2)cc1
- Potency: inactive

SMILES: NC(=O)C1(NC(=O)[C@@H]2CC3(CC(c4cccc(NC(=O)[C@@H]5CCC(=O)N5)c4)=NO3)CN2C(=O)c2ccccc2)CC1 (stereo partly drawn)
- Potency: inactive

SMILES: CC1CN(C(=O)c2ccncc2)CC(C)O1 (stereo not drawn)
- Potency: inactive

SMILES: CCOC(=O)c1ccc(-c2nnc(-c3ccc(Cl)cc3Cl)o2)cc1
- Potency: inactive

SMILES: COc1ccc(C(c2nnnn2CCc2ccccc2)N2CCN(C3CCCC3)CC2)cc1 (stereo not drawn)
- Potency: inactive

SMILES: CC(C)(C)C(=O)NC(=S)Nc1ccccc1F
- Potency: inactive

SMILES: COc1ccc(S(=O)(=O)NC(C(=O)NCCc2ccccn2)C(C)C)cc1 (stereo not drawn)
- Potency: inactive

SMILES: CCOC(=O)C1(Cc2cccc(Cl)c2)CCCN(C(=O)CCSC)C1 (stereo not drawn)
- Potency: inactive

SMILES: COc1cccc(NC(=O)CN2C(=O)CSc3ccc(S(=O)(=O)N4CCC(C)CC4)cc32)c1
- Potency: inactive

SMILES: NC(=O)C(=O)NN=C1C2CC3CC(C2)CC1C3
- Potency: inactive

SMILES: CCC(=O)N1c2ccccc2NC2=C(C(=O)CCC2)C1c1ccc(N(C)C)cc1 (stereo not drawn)
- Potency: inactive

SMILES: COc1cccc(C2Nc3ccccc3NC3=C2C(=O)CC(C)(C)C3)c1 (stereo not drawn)
- Potency: inactive

SMILES: Cc1ccc(NC(=O)c2c(O)c3ccccc3n(C)c2=O)nc1
- Potency: inactive

SMILES: Cc1ccc(N(O)C(=O)NCCCCNC(=O)N(O)c2ccc(C)cc2)cc1
- Potency: inactive

SMILES: Cc1ccc(NC(=O)Nc2cccc3ccccc23)cc1
- Potency: inactive

SMILES: Nc1nc(SCCO)[nH]c(=O)c1NC(=O)c1ccco1
- Potency: inactive

SMILES: Cc1[nH]n(-c2cccc3ccccc23)c(=O)c1/C=N/c1sc2c(c1C#N)CCC2
- Potency: inactive

SMILES: COc1ccccc1N(C(=O)c1snc(C(N)=O)c1N)C(C(=O)NC1CCCCC1)c1cccc(OC)c1OC (stereo not drawn)
- Potency: inactive

SMILES: O=C(c1cccc(Oc2ccc([N+](=O)[O-])cc2)c1)N1CCOCC1
- Potency: inactive

SMILES: Nc1c(N(CCO)C(=O)/C=C/c2ccco2)c(=O)[nH]c(=O)n1Cc1ccccc1
- Potency: inactive

SMILES: N#CC/C(N)=N/NC(=O)CCCNc1ncc(C(F)(F)F)cc1Cl
- Potency: inactive

SMILES: Cc1ccc2nc(Nc3ccc(Cl)cc3)c3nncn3c2c1
- Potency: inactive

SMILES: O=C(CN1C(=O)COc2ccc(Cl)cc21)NCC1CCCO1 (stereo not drawn)
- Potency: inactive

SMILES: CC(Sc1nnc(C(F)(F)F)n1C)C(=O)Nc1ccc(S(N)(=O)=O)cc1 (stereo not drawn)
- Potency: inactive

SMILES: Cc1ccc(NC(=O)c2ncc(Cl)c(Cl)c2Cl)cc1C
- Potency: inactive

SMILES: CCOc1cc(C2C(C#N)=C(N)Oc3n[nH]c(C)c32)ccc1OCCN1CCOCC1 (stereo not drawn)
- Potency: inactive

SMILES: COc1ccc(-c2noc(N3CCCC(C(=O)Nc4ccccc4F)C3)n2)cc1 (stereo not drawn)
- Potency: inactive

SMILES: COCC1CCN(C(=O)c2ccc3oc(Cc4ccccc4)nc3c2)C1 (stereo not drawn)
- Potency: inactive

SMILES: CCOC(=O)c1ccc(NC(=O)Oc2cc(C)c(Cl)cc2C(C)C)cc1
- Potency: inactive

SMILES: COc1ccc(NC(=O)CCCN2C(=O)C(c3ccccc3)Oc3cccnc32)cc1OC (stereo not drawn)
- Potency: inactive

SMILES: Cc1ccc(C(=O)NC2CCN(CC(=O)Nc3c(C)cc(C)cc3C)CC2)cc1
- Potency: inactive

SMILES: O=C(CSc1nnc(-c2ccccc2)o1)Nc1ccccc1F
- Potency: inactive

SMILES: O=[N+]([O-])c1cnccc1Nc1ccc(F)cc1
- Potency: inactive

SMILES: Cc1nnc2n(c1=O)N=C(c1ccc(Cl)cc1)CS2
- Potency: inactive
